{
  "source": "PubChem BioAssay AID588493",
  "about": "(Sanford-Burnham Center for Chemical Genomics, 2011)",
  "note": "Among all 360,000 compounds or so, about 2,100 (0.58%) were called active.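 How the source made its calls: active means inhibition at 20 µM, scaled to each plate's controls, above about 33% (limit read from the data); inactive means the rest.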 The entries come from a sample that favours actives as a whole.",
  "data": [
    {"molecular_target": "26S proteasome non-ATPase regulatory subunit 14 (Homo sapiens) (UniProt O00487)", "sequence (O00487 whole entry, looked up)": "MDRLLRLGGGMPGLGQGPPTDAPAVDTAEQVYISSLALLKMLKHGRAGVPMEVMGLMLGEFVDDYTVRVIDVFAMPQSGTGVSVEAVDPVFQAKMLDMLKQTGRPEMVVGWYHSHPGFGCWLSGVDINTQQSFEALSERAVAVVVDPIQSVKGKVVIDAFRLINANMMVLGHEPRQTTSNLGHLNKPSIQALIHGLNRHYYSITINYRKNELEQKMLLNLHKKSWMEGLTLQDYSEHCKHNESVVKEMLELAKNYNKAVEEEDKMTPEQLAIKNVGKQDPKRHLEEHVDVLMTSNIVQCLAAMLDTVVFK", "test": "inhibition of 26S proteasome subunit Rpn11 – biochemical, fluorescence polarization, uHTS, primary screen (AID 588493)", "details": "human 26S proteasome, Ub4-pepOG fluorescence polarization; at 20 µM; hits give high values; 20S core pre-blocked with epoxomicin", "values": [
      {"smiles": "CCCCN(C(=O)c1ccc(C)o1)c1c(N)n(CCCC)c(=O)[nH]c1=O", "inhibition": "-3.8% (inactive)"},
      {"smiles": "CCOC(=O)c1ccc2c(c1)nc(SCC(=O)NC(C)C)n2CC", "inhibition": "-1.6% (inactive)"},
      {"smiles": "COCCCNC(=S)N1CCN(c2nc(-c3cccc(OC)c3)cs2)CC1", "inhibition": "5.4% (inactive)"},
      {"smiles": "CCOc1cccc(/C=N/N2C(=O)CSC2=S)c1O", "inhibition": "32.9% (inactive)"},
      {"smiles": "COc1ccccc1-c1n[nH]c2c1[C@H](C)CC[C@H]2C(C)C", "inhibition": "0.4% (inactive)"},
      {"smiles": "CSc1nccc(NC(=O)c2ccc(C(C)(C)C)cc2)n1", "inhibition": "0.3% (inactive)"},
      {"smiles": "COCCCNC(=O)c1ccc(CNS(=O)(=O)c2ccc(NC(C)=O)cc2)cc1", "inhibition": "-1.2% (inactive)"},
      {"smiles": "Cc1c(N=Nc2ccc(N(C)C)cc2)c(=O)n(-c2ccccc2)n1C", "inhibition": "67.4% (active)"},
      {"smiles": "CN(C)C(=O)c1ccc(NC(=O)c2ccccc2-c2ccccc2)cc1", "inhibition": "7% (inactive)"},
      {"smiles": "Cc1ccc(C(=O)N2CCCC2)c(F)c1F", "inhibition": "-4.7% (inactive)"},
      {"smiles": "Cc1ccc(S(=O)(=O)N[C@@H](Cc2ccccc2)C(=O)N2CCC(C(=O)N[C@H](C(=O)O)C(C)O)CC2)cc1", "note": "(stereo partly specified)", "inhibition": "-7.8% (inactive)"},
      {"smiles": "CCCCN(C=O)c1c(CC)nc2c(OCCC3CCCCC3)cccn12", "inhibition": "3.8% (inactive)"},
      {"smiles": "NC(N)=N/N=C/c1ccc(OCc2ccc(Cl)cc2Cl)cc1", "inhibition": "51.4% (active)"},
      {"smiles": "COc1cc(CO)ccc1OCC(=O)Nc1cccc2ccccc12", "inhibition": "1.6% (inactive)"},
      {"smiles": "Cc1ccc2c(CN3CCN(S(=O)(=O)c4ccccc4C(F)(F)F)CC3)cc(=O)oc2c1", "inhibition": "3.9% (inactive)"},
      {"smiles": "CCOC(=O)n1c(SCC(=O)N(CC)CC)nc2ccccc21", "inhibition": "4% (inactive)"},
      {"smiles": "CCCCCCSc1ccc([C@@H]2[C@@H]3C(=O)N(CC)C(=O)[C@@H]3[C@]3(C(=O)OC)CCCCN23)cc1OC", "inhibition": "15.9% (inactive)"},
      {"smiles": "CN=c1scc(-c2cc(OC)ccc2OC)n1/N=C/c1c(C)[nH]c2ccccc12", "inhibition": "56.4% (active)"},
      {"smiles": "CC(C)(C)NC(=O)CSc1nnc(NC(=O)CCc2ccccc2)s1", "inhibition": "2.2% (inactive)"},
      {"smiles": "CCOc1ncccc1C(=O)OCC(=O)Nc1cccc(S(=O)(=O)N2CCCCCC2)c1", "inhibition": "1.7% (inactive)"},
      {"smiles": "O=C(Nc1ccc(OCCO)cc1)c1csc([C@H]2C[C@H](O)[C@@H](CO)O2)n1", "inhibition": "0.7% (inactive)"},
      {"smiles": "C=CCn1c(=S)[nH]c2scc(-c3ccco3)c2c1=O", "inhibition": "48.1% (active)"},
      {"smiles": "CCCCCCCCCCOC(=O)Cn1c(COc2cccc(OC)c2)[n+](C)c2ccccc21", "inhibition": "33% (active)"},
      {"smiles": "CC(C)NC(=O)NC(=O)COC(=O)c1ccc(NC(=O)CC#N)cc1", "inhibition": "-1.1% (inactive)"},
      {"smiles": "Cc1ccc2[nH]c(=O)c(COC(=O)c3ccccn3)cc2c1", "inhibition": "-5.9% (inactive)"},
      {"smiles": "CC(C)Oc1ccc(S(=O)(=O)N2CCOCC2)cc1NC(=O)C1CCCC1", "inhibition": "2.4% (inactive)"},
      {"smiles": "CC1C(=O)N(Cc2cn(Cc3ccco3)nn2)CCS(=O)(=O)N1Cc1ccc(-c2cccc(CO)c2)cc1", "note": "(stereo unspecified)", "inhibition": "4.5% (inactive)"},
      {"smiles": "O=C(Nc1ccc(-c2nnc(-c3ccccc3)o2)cc1)C1CCCO1", "note": "(stereo unspecified)", "inhibition": "-0.7% (inactive)"},
      {"smiles": "O=c1c2ccccc2ncn1CCc1ccncc1", "inhibition": "1.2% (inactive)"},
      {"smiles": "Cc1cc(/C=C2/SC(=O)N(CC(=O)N3CCCC3)C2=O)ccc1N1CCOCC1", "inhibition": "59.6% (active)"},
      {"smiles": "O=C(CSc1ccc2nnc(-c3ccccc3)n2n1)N1CCCc2ccccc21", "inhibition": "39.2% (inactive)"},
      {"smiles": "Cc1nnc(SCc2nc3ccccc3nc2C)s1", "inhibition": "-1.4% (inactive)"},
      {"smiles": "CC(C)Cn1c(=O)c2ccccc2n2c(CCC(=O)NCc3ccccn3)nnc12", "inhibition": "4.1% (inactive)"},
      {"smiles": "Cc1ccc(S(=O)(=O)N2CCCC2C(=O)OCc2nc3sc(C)c(C)c3c(=O)[nH]2)cc1", "note": "(stereo unspecified)", "inhibition": "-0.8% (inactive)"},
      {"smiles": "O=C1C=C(c2cccc(Cl)c2O)C[C@@H](c2ccc(F)cc2)C1", "inhibition": "-0.6% (inactive)"},
      {"smiles": "CCOc1ccc(-n2c(SCC(=O)Nc3cc(C(=O)O)ccc3Cl)nc3ccccc3c2=O)cc1", "inhibition": "2.7% (inactive)"},
      {"smiles": "O=C(Nc1cc(Br)ccc1F)c1nc[nH]c1C(=O)NCc1ccccc1", "inhibition": "-6.2% (inactive)"},
      {"smiles": "CCCNC(=O)CCn1nc(-c2ccccc2)c2ccccc2c1=O", "inhibition": "-1.2% (inactive)"},
      {"smiles": "CC(C)C1N=C2c3ccccc3N=C(SCC(=O)c3ccc(O)c(O)c3)N2C1=O", "note": "(stereo unspecified)", "inhibition": "-6.6% (inactive)"},
      {"smiles": "COc1cccc(NC(=O)CC(c2ccc(OC(C)C)cc2)c2ccccc2OC)c1", "note": "(stereo unspecified)", "inhibition": "-1.6% (inactive)"},
      {"smiles": "CCc1c(C)[nH]c(=S)c(C#N)c1C", "inhibition": "-1.9% (inactive)"},
      {"smiles": "CC(=O)c1sc(NC(=O)C2=NN(c3ccccc3)C(=O)CC2)nc1C", "inhibition": "1.1% (inactive)"},
      {"smiles": "CCn1c(-c2cc(OC)ccc2OC)csc1=Nc1c(C)n(C)n(-c2ccccc2)c1=O", "inhibition": "1.2% (inactive)"},
      {"smiles": "O=C(CSc1nnc(-c2cccnc2)n1CCc1ccccc1)NCc1ccccc1", "inhibition": "-6.8% (inactive)"},
      {"smiles": "O=C(COCc1cc(-c2ccc3c(c2)OCO3)on1)N1CCN(c2cccc(Cl)c2)CC1", "inhibition": "6.1% (inactive)"},
      {"smiles": "Cc1ccc2cc(C#N)c(NCCNC(=S)NCCCN3CCOCC3)nc2c1", "inhibition": "50.7% (active)"},
      {"smiles": "NC(=O)c1cc(S(=O)(=O)NCCCc2ccco2)cs1", "inhibition": "-4.1% (inactive)"},
      {"smiles": "CCOc1ccc(-n2c(O)c(/C=N/c3ccnn3Cc3ccncc3)c3ccccc3c2=O)cc1", "inhibition": "76.5% (active)"},
      {"smiles": "CC1Cc2ccccc2N1S(=O)(=O)c1cccc(C(=O)NCC(c2ccco2)N2CCCC2)c1", "note": "(stereo unspecified)", "inhibition": "5.2% (inactive)"},
      {"smiles": "CC(C)c1c(C(=O)N/N=C/c2ccccc2C(=O)O)nnn1-c1nonc1N", "inhibition": "-1.4% (inactive)"},
      {"smiles": "COc1cccc(/C=N/NC(=O)c2[nH]nc3c2CCc2ccccc2-3)c1O", "inhibition": "52.1% (active)"},
      {"smiles": "Cc1cc(C)c2c(=O)[nH]c(SCC(=O)Nc3ccc(Br)cc3)nc2n1", "inhibition": "2.1% (inactive)"},
      {"smiles": "S=C(NCCCc1ccccc1)Nc1ccc(Br)cc1", "inhibition": "1% (inactive)"},
      {"smiles": "CCOc1ccc(-n2c(O)c(/C=N/Nc3nnc(C)c(=O)[nH]3)c3ccccc3c2=O)cc1", "inhibition": "36.2% (active)"},
      {"smiles": "COc1ccc(C2CC(c3ccccc3)=NN2C(=O)c2ccc(Cl)c([N+](=O)[O-])c2)cc1", "note": "(stereo unspecified)", "inhibition": "-5% (inactive)"},
      {"smiles": "N#CCC(=O)Nc1ccc(C(=O)OCC(=O)Nc2sc3c(c2C#N)CCCC3)cc1", "inhibition": "39.6% (inactive)"}
    ]}
  ]
}
